Measured values reported in PubChem BioAssay.
The source made the active and inactive calls.

Assays:
[1] = system: PRMT1 (protein arginine N-methyltransferase 1); assay: small molecules binding arginine methyltransferase PRMT1 – biochemical, small-molecule microarray, 635 nm fluorescence, primary screen (AID 1088); details: higher = more signal;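 also: binding of Prmt1 protein to compounds spotted on small-molecule microarray slides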
[2] = growth effects on S. cerevisiae YJM789 – YJM789 clinical isolate, OD600, 24 h, basal, primary screen (AID 1089); details: higher = more signal, called active from +8 up or from −8 down;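 also: growth of clinical yeast isolate S. cerevisiae YJM 789 seeded 1000 cells per well; test concentration not given here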
[3] = S. pombe growth modifiers, basal conditions – strain 972, OD600, 24 h, no modulator, primary screen (AID 1090);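 also: basal condition with compound alone and no growth modifier present; test concentration not given here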; details: S. pombe 972 growth, higher = more signal, called active from +8 up or from −8 down
[4] = budding yeast growth modifiers under rapamycin – strain BY4716, OD600, 96 h, primary screen (AID 1091); also: test concentration not given here; details: S. cerevisiae BY4716 + rapamycin, higher = more signal, called active from +8 up or from −8 down
[5] = target: Torsin-1A-interacting protein 2 (Homo sapiens) (UniProt Q8NFQ8); assay: small molecules binding lysate-expressed LULL1 – cell lysate, human LULL1 lysate, 635/667 nm fluorescence, primary screen (AID 1092); details: small-molecule microarray, hLULL1 lysate binding, 635 nm fluorescence; higher = more signal;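 also: probe is lysate of COS7 cells overexpressing human LULL1; score merges per-feature 667 nm fluorescence with signal-to-noise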
[6] = optical density change of DRC41 E. coli – strain DRC41, OD650, 24 h, E. coli filamentation project, primary screen (AID 1093);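 also: MC1000 strain lacking acrAB efflux and sulA so SOS filamentation is blocked; test concentration not given here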; details: E. coli DRC41 growth, higher = more signal, called active from +8 up or from −8 down
[7] = probe aLefty2 binding to arrayed compounds – biochemical, biotinylated probe, 635/667 nm fluorescence, primary screen (AID 1094); details: small-molecule microarray, higher = more signal;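 also: score merges spot fluorescence near 667 nm with spot signal-to-noise ratio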
[8] = system: Noggin (protein binding on small-molecule microarray); assay: small molecules binding Noggin protein – biochemical, 635/667 nm fluorescence, primary screen (AID 1095); details: 635 nm fluorescence, higher = more signal;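 also: score merges 667 nm feature fluorescence with signal to noise over triplicate slides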
[9] = target: Neurogenic locus notch homolog protein 3 (Homo sapiens) (UniProt Q9UM47); assay: small molecules binding NOTCH3 protein – biochemical, 635/667 nm fluorescence, primary screen (AID 1096); details: small-molecule microarray, 635 nm fluorescence, higher = more signal
[10] = probe aEGFR binding to arrayed compounds – biochemical, biotinylated probe, 635/667 nm fluorescence, primary screen (AID 1097); details: small-molecule microarray, higher = more signal;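 also: probe is a biotinylated anti-EGFR antibody binding compounds printed on slides; score combines fluorescence near 667 nm and signal to noise of each spot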
[11] = system: Plasmodium falciparum Sir2 (PF13_0152, Sir2A); assay: Plasmodium falciparum Sir2A binding compounds – biochemical, small-molecule microarray, 635 nm fluorescence, primary screen (AID 1098); details: fluorescence 635 nm, higher = more signal;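 also: score merges spot fluorescence intensity with its signal-to-noise ratio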
[12] = probe aDKK1 binding to arrayed compounds – biochemical, biotinylated probe, 635/667 nm fluorescence, primary screen (AID 1099); details: small-molecule microarray, higher = more signal;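 also: score merges 667nm spot fluorescence with signal to noise across triplicate slides; reference of the scale not given here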
[13] = probe aCHRDL2 binding to arrayed compounds – biochemical, biotinylated probe, 635/667 nm fluorescence, primary screen (AID 1100); details: small-molecule microarray, higher = more signal
[14] = change in splice reporter luminescence, either direction, cell-based, HEK293, spliceosome inhibition project, primary screen (AID 1101); details: HEK293 splicing luciferase reporter, 24 h, higher = more signal, called active from +8 up or from −8 down;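 also: HEK293 cells carrying a splicing-competent luciferase reporter gene; test concentration not given here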
[15] = target: Fibroblast growth factor 10 (Homo sapiens) (UniProt O15520); assay: compounds binding fibroblast growth factor 10 – biochemical, small-molecule microarray, 635 nm fluorescence, primary screen (AID 1102); details: FGF10 binding, fluorescence 635 nm, higher = more signal
[16] = system: glycogen synthase kinase-3 (GSK3A per assay name; protocol says GSK3B); assay: compounds binding glycogen synthase kinase-3 – biochemical, small-molecule microarray, 635 nm fluorescence, GSK3A, primary screen (AID 1103); details: fluorescence 635 nm, higher = more signal; also: the record names both GSK3A and GSK3B
[17] = target: Epidermal growth factor receptor (Homo sapiens) (UniProt P00533); assay: compounds binding epidermal growth factor receptor – biochemical, small-molecule microarray, 635 nm fluorescence, primary screen (AID 1104); details: EGFR binding, higher = more signal;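 also: score merges 667 nm emission intensity with spot signal to noise over triplicate slides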
[18] = target: Follistatin-related protein 3 (Homo sapiens) (UniProt O95633); assay: compounds binding follistatin-related protein 3 – biochemical, small-molecule microarray, 635 nm fluorescence, primary screen (AID 1105); details: FSTL3 binding, higher = more signal;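 also: score merges emission near 667 nm and signal to noise per printed spot across three slides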
[19] = target: Dickkopf-related protein 1 (Homo sapiens) (UniProt O94907); assay: small molecules binding DKK1 protein – biochemical, small-molecule microarray, 635 nm fluorescence scan, primary screen (AID 1106); details: higher = more signal;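 also: score merges emission near 667 nm with signal to noise over three replicate slides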
[20] = system: Inhibin beta A chain (activin A); assay: small molecules binding activin A – biochemical, small-molecule microarray, 635 nm fluorescence scan, primary screen (AID 1107); details: INHBA, higher = more signal;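 also: mouse activin A protein probed at 4.33 µg/mL on printed slides; score merges bound-protein fluorescence near 667 nm with spot signal-to-noise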

Epidermal growth factor receptor (Homo sapiens), sequence (P00533 whole entry, looked up): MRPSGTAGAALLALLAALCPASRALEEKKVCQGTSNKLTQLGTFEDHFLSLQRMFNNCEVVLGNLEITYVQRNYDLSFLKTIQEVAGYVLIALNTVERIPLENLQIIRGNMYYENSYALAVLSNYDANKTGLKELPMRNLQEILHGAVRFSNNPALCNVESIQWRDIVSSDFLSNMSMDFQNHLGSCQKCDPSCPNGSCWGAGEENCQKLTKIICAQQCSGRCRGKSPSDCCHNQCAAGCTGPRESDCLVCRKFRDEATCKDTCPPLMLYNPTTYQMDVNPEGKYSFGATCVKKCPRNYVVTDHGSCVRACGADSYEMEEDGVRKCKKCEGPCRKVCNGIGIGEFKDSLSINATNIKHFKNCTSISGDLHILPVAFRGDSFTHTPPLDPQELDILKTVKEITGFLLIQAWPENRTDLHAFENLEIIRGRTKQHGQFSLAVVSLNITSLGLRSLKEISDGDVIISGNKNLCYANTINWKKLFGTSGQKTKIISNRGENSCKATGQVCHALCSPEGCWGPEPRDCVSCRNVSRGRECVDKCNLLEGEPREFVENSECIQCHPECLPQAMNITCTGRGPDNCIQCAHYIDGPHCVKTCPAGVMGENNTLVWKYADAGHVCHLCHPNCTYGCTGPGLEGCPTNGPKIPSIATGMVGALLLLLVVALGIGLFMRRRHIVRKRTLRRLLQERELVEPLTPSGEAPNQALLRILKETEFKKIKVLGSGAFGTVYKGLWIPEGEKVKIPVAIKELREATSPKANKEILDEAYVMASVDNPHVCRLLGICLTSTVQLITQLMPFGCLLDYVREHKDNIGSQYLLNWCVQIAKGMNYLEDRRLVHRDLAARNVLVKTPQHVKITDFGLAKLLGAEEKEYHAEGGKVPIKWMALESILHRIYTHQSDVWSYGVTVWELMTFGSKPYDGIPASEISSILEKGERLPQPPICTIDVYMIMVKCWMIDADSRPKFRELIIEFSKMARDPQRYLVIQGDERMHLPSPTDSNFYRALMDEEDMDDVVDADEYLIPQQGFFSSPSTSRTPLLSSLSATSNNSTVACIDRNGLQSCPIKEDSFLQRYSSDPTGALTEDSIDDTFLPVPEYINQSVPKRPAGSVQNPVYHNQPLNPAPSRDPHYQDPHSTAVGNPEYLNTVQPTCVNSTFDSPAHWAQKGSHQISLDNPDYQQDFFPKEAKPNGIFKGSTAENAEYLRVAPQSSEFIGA
Follistatin-related protein 3 (Homo sapiens), sequence (O95633 whole entry, looked up): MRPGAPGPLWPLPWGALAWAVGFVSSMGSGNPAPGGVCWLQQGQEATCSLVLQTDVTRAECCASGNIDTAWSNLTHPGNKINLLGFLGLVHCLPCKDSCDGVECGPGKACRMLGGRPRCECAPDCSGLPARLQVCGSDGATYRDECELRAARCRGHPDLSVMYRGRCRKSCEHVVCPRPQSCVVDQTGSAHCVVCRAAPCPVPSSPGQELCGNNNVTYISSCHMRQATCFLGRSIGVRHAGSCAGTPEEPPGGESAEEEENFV
Dickkopf-related protein 1 (Homo sapiens), sequence (O94907 whole entry, looked up): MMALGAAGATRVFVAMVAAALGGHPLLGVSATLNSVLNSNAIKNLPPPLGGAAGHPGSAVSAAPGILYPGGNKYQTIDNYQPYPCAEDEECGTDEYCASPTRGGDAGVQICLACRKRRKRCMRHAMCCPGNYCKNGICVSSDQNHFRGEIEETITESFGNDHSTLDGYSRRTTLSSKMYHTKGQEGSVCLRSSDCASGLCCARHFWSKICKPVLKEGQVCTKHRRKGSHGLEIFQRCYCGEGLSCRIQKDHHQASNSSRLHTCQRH
Fibroblast growth factor 10 (Homo sapiens), sequence (O15520 whole entry, looked up): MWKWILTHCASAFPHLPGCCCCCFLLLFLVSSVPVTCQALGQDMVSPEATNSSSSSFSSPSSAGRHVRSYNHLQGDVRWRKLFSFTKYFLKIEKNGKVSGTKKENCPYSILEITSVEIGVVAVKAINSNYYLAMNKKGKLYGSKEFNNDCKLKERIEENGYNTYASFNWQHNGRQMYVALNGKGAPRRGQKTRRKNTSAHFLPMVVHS
Torsin-1A-interacting protein 2 (Homo sapiens), sequence (Q8NFQ8 whole entry, looked up): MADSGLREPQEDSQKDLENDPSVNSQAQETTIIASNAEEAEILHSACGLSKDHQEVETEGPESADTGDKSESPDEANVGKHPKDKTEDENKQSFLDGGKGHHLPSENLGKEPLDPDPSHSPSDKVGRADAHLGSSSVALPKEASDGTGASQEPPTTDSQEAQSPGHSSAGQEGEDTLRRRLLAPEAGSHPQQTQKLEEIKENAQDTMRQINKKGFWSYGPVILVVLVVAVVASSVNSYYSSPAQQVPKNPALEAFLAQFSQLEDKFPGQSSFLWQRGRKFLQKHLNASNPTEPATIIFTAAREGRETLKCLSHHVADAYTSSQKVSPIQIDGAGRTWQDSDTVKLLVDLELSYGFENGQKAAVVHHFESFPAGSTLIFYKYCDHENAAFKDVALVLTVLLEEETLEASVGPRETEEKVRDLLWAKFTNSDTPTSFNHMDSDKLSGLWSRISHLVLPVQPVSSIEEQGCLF
Neurogenic locus notch homolog protein 3 (Homo sapiens), sequence (Q9UM47 whole entry, looked up): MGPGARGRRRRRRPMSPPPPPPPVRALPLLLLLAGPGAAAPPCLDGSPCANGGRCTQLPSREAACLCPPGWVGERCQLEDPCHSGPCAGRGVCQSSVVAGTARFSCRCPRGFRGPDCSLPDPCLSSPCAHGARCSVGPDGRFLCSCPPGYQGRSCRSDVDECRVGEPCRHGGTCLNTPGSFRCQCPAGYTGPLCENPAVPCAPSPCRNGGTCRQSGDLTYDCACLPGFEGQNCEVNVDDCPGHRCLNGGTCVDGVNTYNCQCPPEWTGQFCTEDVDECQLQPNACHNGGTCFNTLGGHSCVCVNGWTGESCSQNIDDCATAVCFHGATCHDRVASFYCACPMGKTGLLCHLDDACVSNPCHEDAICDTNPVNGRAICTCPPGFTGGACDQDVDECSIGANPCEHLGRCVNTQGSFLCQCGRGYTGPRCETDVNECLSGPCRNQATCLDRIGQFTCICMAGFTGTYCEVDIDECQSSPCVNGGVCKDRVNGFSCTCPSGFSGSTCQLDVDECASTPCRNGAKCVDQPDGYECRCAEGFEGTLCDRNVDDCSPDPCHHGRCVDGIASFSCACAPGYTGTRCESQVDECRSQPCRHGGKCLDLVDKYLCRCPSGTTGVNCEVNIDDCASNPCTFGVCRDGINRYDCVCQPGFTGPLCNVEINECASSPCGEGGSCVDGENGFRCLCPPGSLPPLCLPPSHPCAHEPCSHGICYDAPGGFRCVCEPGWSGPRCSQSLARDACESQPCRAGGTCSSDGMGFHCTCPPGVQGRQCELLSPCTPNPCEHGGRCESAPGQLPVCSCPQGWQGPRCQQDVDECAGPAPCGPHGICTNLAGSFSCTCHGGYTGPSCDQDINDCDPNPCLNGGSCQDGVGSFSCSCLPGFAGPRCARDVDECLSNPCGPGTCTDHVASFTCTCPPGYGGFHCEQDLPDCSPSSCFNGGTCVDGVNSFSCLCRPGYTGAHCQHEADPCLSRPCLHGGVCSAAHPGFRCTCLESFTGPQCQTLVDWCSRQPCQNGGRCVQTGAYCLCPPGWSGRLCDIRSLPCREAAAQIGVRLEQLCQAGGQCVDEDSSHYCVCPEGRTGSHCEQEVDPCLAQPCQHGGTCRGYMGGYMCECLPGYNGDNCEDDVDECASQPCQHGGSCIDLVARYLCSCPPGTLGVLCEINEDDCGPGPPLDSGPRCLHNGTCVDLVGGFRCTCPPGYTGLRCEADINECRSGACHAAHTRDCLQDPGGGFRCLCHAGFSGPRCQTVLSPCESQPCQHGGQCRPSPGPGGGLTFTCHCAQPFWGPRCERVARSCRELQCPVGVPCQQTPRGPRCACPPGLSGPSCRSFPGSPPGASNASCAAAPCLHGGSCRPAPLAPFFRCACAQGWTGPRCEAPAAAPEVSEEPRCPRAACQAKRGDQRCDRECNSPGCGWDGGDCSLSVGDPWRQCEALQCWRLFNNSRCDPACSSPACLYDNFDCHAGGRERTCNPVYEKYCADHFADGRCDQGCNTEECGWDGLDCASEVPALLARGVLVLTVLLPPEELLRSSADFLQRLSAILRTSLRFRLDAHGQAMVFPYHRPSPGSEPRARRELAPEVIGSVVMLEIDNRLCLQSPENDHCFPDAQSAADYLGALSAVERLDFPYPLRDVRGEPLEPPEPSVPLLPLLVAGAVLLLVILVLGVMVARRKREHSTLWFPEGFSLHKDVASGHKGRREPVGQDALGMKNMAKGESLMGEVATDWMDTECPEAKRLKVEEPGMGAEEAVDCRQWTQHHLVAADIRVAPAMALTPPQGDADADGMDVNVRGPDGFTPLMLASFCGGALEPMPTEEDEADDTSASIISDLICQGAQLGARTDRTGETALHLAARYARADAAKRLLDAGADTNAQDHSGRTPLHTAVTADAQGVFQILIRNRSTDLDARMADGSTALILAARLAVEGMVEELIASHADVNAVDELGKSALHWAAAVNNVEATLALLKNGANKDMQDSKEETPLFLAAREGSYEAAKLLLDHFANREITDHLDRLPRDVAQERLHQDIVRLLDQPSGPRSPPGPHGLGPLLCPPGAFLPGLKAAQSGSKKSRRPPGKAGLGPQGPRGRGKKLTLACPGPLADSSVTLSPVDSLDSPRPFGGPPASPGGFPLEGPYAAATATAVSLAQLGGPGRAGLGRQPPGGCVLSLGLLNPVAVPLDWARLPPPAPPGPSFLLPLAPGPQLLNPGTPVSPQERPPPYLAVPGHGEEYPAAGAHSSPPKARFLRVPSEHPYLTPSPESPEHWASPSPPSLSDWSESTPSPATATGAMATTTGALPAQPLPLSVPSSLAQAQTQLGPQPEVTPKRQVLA

SMILES	composite z-score [1]	z-score [2]	z-score [3]	z-score [4]	composite z-score [5]	z-score [6]	composite z-score [7]	composite z-score [8]	composite z-score [9]	composite z-score [10]	composite z-score [11]	composite z-score [12]	composite z-score [13]	z-score [14]	composite z-score [15]	composite z-score [16]	composite z-score [17]	composite z-score [18]	composite z-score [19]	composite z-score [20]
COCCCNC(=O)[C@@]1(CCS(=O)(=O)c2ccccc2)N=C(c2ccc(OCCCO)cc2)O[C@H]1c1ccccc1N=[N+]=[N-]	1.53	-1.2 (inactive)	0.431 (inactive)	1.36 (inactive)	3.47	0.299 (inactive)	0.155	0.908	1.07	0.0135	1.41	0.879	0.942	-0.0182 (inactive)	1.49	0.79	-0.0333	1.25	0.267	0.796
CC(=O)n1cc(C(O)C2C=CC3C(=O)NC(=O)C3N2Nc2ccccn2)c2ccccc21 (stereo not given)	0.553	0.505 (inactive)	0.777 (inactive)	0.171 (inactive)	0.134	-0.965 (inactive)	-0.0594	0.187	0.375	-0.0084	0.452	-0.0908	0.0413	2.28 (inactive)	0.168	0.0973	0.523	0.225	0.339	0.709
C[N+](C)(C)CCCC[C@@H]1NC(=O)[C@H]2C[C@@H](C(=O)NCCCCCCNC(=O)CS)[C@@H](c3ccc(O)cc3)N2C1=O	-0.27	-0.304 (inactive)	0.481 (inactive)	-0.344 (inactive)	0.908	0.138 (inactive)	-0.17	0.395	-1.06	-0.126	-0.783	-0.0452	0.782	-0.45 (inactive)	-0.347	-1.09	-0.805	-0.884	-0.628	0.507
CCCCC(O)C1C=CC2C(=O)N(C)C(=O)C2N1N1CCCCC1 (stereo not given)	0.506	0.882 (inactive)	1.05 (inactive)	1.97 (inactive)	2.84	-1.1 (inactive)	0.365	0.277	0.967	0.197	0.933	0.945	0.743	0.871 (inactive)	0.546	-0.0038	0.229	0.574	0.0003	1.42
COCCOC(=O)N1C(=O)[C@@]2(c3ccccc31)[C@H](C(=O)N1CCCCCCC1)[C@H]1C(=O)O[C@H](c3ccccc3)[C@H](c3ccccc3)N1[C@@H]2c1ccc(OCCO)cc1	1.54	1.9 (inactive)	1.62 (inactive)	4.28 (inactive)	4.99	-0.348 (inactive)	1.98	2.22	1	1.38	2.08	3.12	1.76	-0.69 (inactive)	1.69	1.49	2.05	1.79	2.72	1.77
C=CCC(OC(C)=O)[C@@H]1[C@@H](N(Cc2ccc(-c3cccc(C(F)(F)F)c3)o2)C(=O)Cc2ccc(OC)cc2)c2cc(OCCCO)ccc2N1C(=O)c1ccc2ccccc2c1 (stereo not given in full)	-0.485	0.514 (inactive)	0.428 (inactive)	-0.645 (inactive)	0.589	0.315 (inactive)	0.0079	0.397	0.035	-0.127	0.403	-0.179	0.577	-0.814 (inactive)	-0.344	-1.46	-0.488	0.195	-0.298	1.39
[N-]=[N+]=NCc1ccccc1[C@@H]1OC(c2ccc(OCCCO)cc2)=N[C@]1(CCS(=O)(=O)c1ccccc1)C(=O)N1CCOCC1	1.54	-0.401 (inactive)	0.144 (inactive)	0.971 (inactive)	3.24	1.7 (inactive)	0.456	0.256	1.07	0.256	1.46	1.27	1.31	-1.56 (inactive)	1.04	1.12	0.117	1.07	-0.242	0.933
